Laboratory results taken from PubChem BioAssay AID485360 (National Center for Advancing Translational Sciences (NCATS), 2010).
“And” between values parts separate entries of the source, which are not always exact repeats. Equal entries are not always repeated. Screen size: about 230,000 compounds; about 1,500 (0.65%) were called active. Another 3% or so got no clear call; they are omitted. The call rests on the fitted dose curve; in most records, active means well fitted inhibition curve with a large enough effect; inconclusive means small, poorly fitted or top-dose-only effect; inactive means no such curve, though single readings can be large or run the other way. The list comes from a sample in which actives are over-represented; it also holds similar structures and randomly drawn compounds. The source holds several records for some structures; these can differ, active in one and inactive in another.

target: Lethal(3)malignant brain tumor-like protein 1 (Homo sapiens) (UniProt Q9Y468); assay: qHTS Assay for the Inhibitors of L3MBTL1; details: AlphaScreen L3MBTL1–H3K9me1 peptide binding; series mostly up to 57.1 µM; activity, negative = inhibition: at the top concentration; further: nearly all actives have a fitted effect of over 60% in size
Sequence (Q9Y468 whole entry, looked up): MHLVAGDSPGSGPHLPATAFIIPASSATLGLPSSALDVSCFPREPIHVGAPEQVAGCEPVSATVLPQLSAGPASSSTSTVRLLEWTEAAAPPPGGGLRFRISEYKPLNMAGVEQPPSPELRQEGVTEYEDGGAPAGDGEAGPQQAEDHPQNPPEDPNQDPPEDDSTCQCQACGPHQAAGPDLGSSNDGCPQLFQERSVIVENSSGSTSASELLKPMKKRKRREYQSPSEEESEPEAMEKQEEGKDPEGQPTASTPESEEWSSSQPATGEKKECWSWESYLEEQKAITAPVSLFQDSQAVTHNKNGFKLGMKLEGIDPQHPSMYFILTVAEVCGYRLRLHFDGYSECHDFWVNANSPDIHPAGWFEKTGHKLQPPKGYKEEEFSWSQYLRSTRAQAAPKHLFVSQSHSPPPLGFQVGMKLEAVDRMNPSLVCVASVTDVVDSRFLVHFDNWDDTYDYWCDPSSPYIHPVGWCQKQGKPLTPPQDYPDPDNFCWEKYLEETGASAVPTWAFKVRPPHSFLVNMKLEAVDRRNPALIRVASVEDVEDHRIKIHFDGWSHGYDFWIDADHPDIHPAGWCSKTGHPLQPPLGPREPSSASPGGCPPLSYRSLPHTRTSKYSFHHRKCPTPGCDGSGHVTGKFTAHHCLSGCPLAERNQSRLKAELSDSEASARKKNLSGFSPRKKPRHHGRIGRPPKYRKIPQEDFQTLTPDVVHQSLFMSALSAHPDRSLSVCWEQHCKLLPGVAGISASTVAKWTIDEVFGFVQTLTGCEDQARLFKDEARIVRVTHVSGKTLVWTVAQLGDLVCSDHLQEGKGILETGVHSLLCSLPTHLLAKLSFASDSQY
From the text: The histone code is comprised of many post-translational modifications that occur mainly in histone tail peptides. The identity and location of these marks are read by a variety of histone binding proteins that are emerging as important regulators of cellular differentiation and development and are increasingly being implicated in numerous disease states. Small molecule probes that disrupt the interaction between histone binding proteins and chromatin would enable a systematic chemical biology study of proteins that read the histone code and could potentially reveal new targets for drug discovery. However, no such small molecules are known. This dearth of quality molecular probes can largely be attributed to the novelty of the target class and the lack of screening assays. This proposal details the development of the first high-throughput screening assay for the discovery of inhibitors of methyl-lysine binding proteins and how it can be be used to initiate a full-scale discovery effort for antagonists of histone binding proteins. Specifically, this work focuses on an AlphaScreen(tm)-based HTS assay for Malignant Brain Tumor (MBT) domain-containing proteins, which bind to the lower methylation states of lysine residues present in histone tail peptides.
To each well, 2 uL of L3MBTL1 protein (final 50 nM) and 1 uL biotinylated histone peptide monomethylated at Lys9 [b-AHA-H3(1-15)K9me1] (final 75 nM) was added using a nanoliter dispenser. Formation of a protein-peptide complex proceeded at room temperature for 30 min. A Kalypsys pin-tool was employed to transfer 23 nL of library compound solution in DMSO to each well. Cefsulodin, found in a pilot screen of the LOPAC library to be a weak inhibitor of L3MBTL1 binding, was used as an intraplate control with a 16-point titration in duplicate. Following a 30 min incubation of the protein-peptide complex with compounds at room temperature, a mixture of 40 ug/mL each streptavidin-coated donor and nickel chelate acceptor AlphaScreen beads (final 10 ug/mL) was added in a 1 uL dispense for a final volume of 4 uL. Plates were incubated, protected from the light for 30 min at room temperature. Microplates were then be read on an EnVision multilabel plate reader using the 1,536 plate HTS AlphaScreen aperture (excitation time 80 ms, measurement time 240 ms).
On the % scale 0 is the no-effect control and ±100 the full control effect; potency means the concentration at half of the fitted maximal effect.

SMILES	activity, negative = inhibition	Potency
Cc1ccc(S(=O)(=O)NC[C@H]2O[C@@H](n3cnc4c(N)ncnc43)[C@H](O)[C@@H]2O)s1	2.48% (inactive)	–
CC[C@]12c3[nH]c4ccc(Cl)cc4c3CCN1C(=O)[C@@H](CC(=O)NCCN1CCOCC1)C[C@@H]2C(=O)N1CCN(C(=O)C2CC2)CC1	1.53% (inactive)	–
Cc1ccc(Cn2c(C)nc3c(c2=O)c2nc4ccccc4nc2n3Cc2ccco2)cc1	–	17.8 µM (active)
CCCCOC(=O)Nc1nccs1	–	8.91 µM (active)
CCOC(=O)c1sc2nc(C)[nH]c(=O)c2c1C	3.08% (inactive)	–
Oc1ccc(N=Nc2nccs2)c(O)c1	–	25.1 µM (active)
Oc1ccc(/C=N/Nc2nc(-c3ccccc3F)nc3ccccc23)c(O)c1	-26.6% (inactive)	–
COCCNC(=O)Nc1ccc2nc(-c3ccco3)c(-c3ccco3)nc2c1	–	2.82 µM (active)
COc1ccc(C(=O)CSc2nnc(COc3ccccc3)n2Cc2ccco2)cc1	-15.6% (inactive)	–
O=C(NCc1ccccn1)c1cc(-c2ccccc2Cl)on1	-1.58% (inactive)	–
CCOC(=O)/C=c1\s/c(=C\c2ccccc2OC)c(=O)n1CC(=O)N1CCOCC1	1.66% (inactive)	–
COc1ccc(-c2nnc(SC(C)C(=O)NC3CC3)o2)cc1 (stereo not given)	-1.06% (inactive)	–
CCCCCC(=O)N1CCN(S(=O)(=O)c2ccc3c(c2)OCCCO3)CC1	4.12% (inactive)	–
O=C(COC(=O)c1ccc(F)cc1F)Nc1ncccn1	–	20 µM (active)
O=C(O)c1cccc(N2C(=O)Nc3ccccc3N2O)c1	11.3% (inactive)	–
O=c1[nH]c(SCc2ccccc2)nnc1-c1ccccc1	47.2% (inactive)	–
COc1cc(C=NNC(=O)c2cccnc2)ccc1OC(=O)c1ccccc1F	7.91% (inactive)	–
Cc1nc(-c2ccc(F)cc2)c(CC(=O)Nc2cccc(S(=O)(=O)N3CCOCC3)c2)s1	-4.77% (inactive)	–
O=C(COC(=O)C1CCCO1)Nc1nc(-c2ccc(F)cc2)cs1 (stereo not given)	5.76% (inactive)	–
CCN(C(=O)Cc1nc(N)n[nH]1)C1(C(=O)Nc2ccccc2)CCCCC1	–	11.2 µM (active)
CC(C)(C)OC(=O)NCCCCCNC(=O)c1[nH]cnc1C(=O)Nc1nccs1	–	28.2 µM (active)
COc1ccc(NS(=O)(=O)c2ccc(C)c(C(=O)N(C)Cc3ccc(OC)cc3OC)c2)cc1	-0.449% (inactive)	–

SMILES	activity, negative = inhibition	Potency
Cc1nc2ccccc2c(=O)n1Cc1ccc([N+](=O)[O-])cc1	-2.52% (inactive)	–
O=[N+]([O-])c1ccc(C=Nc2ccc(Cl)cc2Cl)s1	–	25.1 µM (active)
Cc1ccccc1Nc1nc(N)nc(CSc2ccccc2)n1	-6.78% (inactive)	–
CC(Sc1ccccc1F)C(=O)Nc1cccc(S(=O)(=O)N2CCOCC2)c1 (stereo not given)	4.02% (inactive)	–
Oc1c(CN2CCCC2)cc(COCc2ccccc2)c2cccnc12	–	inactive and 28.2 µM (active)
O=C(COC(=O)COc1cc(Cl)c(Cl)cc1Cl)NC1CC1	-1.35% (inactive)	–
CC1CN(C(=O)c2ccc([N+](=O)[O-])s2)CC(C)O1 (stereo not given)	3.11% (inactive)	–
Cn1nnnc1SCC(=O)Nc1cccc(S(=O)(=O)N2CCCCC2)c1	1.34% (inactive)	–
CCCn1c(C)cc(/C=C(\C#N)C(=O)OCC(=O)N(C)c2c(N)n(Cc3ccccc3)c(=O)[nH]c2=O)c1C	-5.67% (inactive)	–
CC(C)[C@H](NC(=O)N1c2ccccc2NC(=O)[C@@H]1C(C)C)C(=O)N[C@H](C(=O)O)c1ccccc1	-10% (inactive)	–
C=CCOc1cccc(C2NC(=O)c3ccccc3O2)c1 (stereo not given)	0.914% (inactive)	–
C=CCOc1c(Br)cc(/C=N\n2nnnc2N)cc1OC	0.799% (inactive)	–
CCOC(=O)Cc1csc(NC(=O)Nc2ccccc2)n1	2.6% (inactive)	–
CC(C)Oc1ccc(S(=O)(=O)N2CCOCC2)cc1NC(=O)C1CCCC1	-1.04% (inactive)	–
CC1CCCCC1NCC(=O)Nc1ccccc1C(=O)Nc1ccccc1 (stereo not given)	11.2% (inactive)	–
O=C(CCC1CCCCC1)Nc1cc(C(F)(F)F)ccc1N1CCOCC1	16.3% (inactive)	–
CCOCCOC(=O)C1=C(C)NC(=O)NC1c1ccc2c(c1)OCO2 (stereo not given)	2.78% (inactive)	–
Clc1cccc(CN2COc3c(cc(Cl)c4cccnc34)C2)c1	-15.3% (inactive)	–
CCOc1cc(N2CCOCC2)c(OCC)cc1NC(=O)COc1cccc2cccnc12	-2.29% (inactive)	–
CCOc1c(Br)cc(/C=C2\C(=O)N(CCC#N)N=C2C)cc1OC	–	14.1 µM (active)
CC1CCCN(C(=O)c2cc(-c3ccco3)nc3ccccc23)C1 (stereo not given)	-0.376% (inactive)	–
CCn1c(=S)[nH]c2cc(S(=O)(=O)N3CCOCC3)ccc21	-10.3% (inactive)	–

SMILES	activity, negative = inhibition	Potency
O=C1N/C(=C/c2cccn2-c2ccccc2)C(=O)N1c1cccc(Cl)c1	6.45% (inactive)	–
Oc1ccc2ccccc2c1N=Nc1nccs1	–	3.98 µM (active)
COCCCn1c2nc3ccccc3nc2c2c(=O)n(Cc3ccc(Cl)cc3)c(C)nc21	-4.25% (inactive)	–
O=C(COC(=O)c1cccnc1Cl)NC12CC3CC(CC(C3)C1)C2	2.98% (inactive)	–
O=C(CSc1nnc(COc2ccc(Cl)cc2)n1Cc1ccco1)N1CCNC1=O	-3.91% (inactive)	–
Cc1cccc(-n2ncc3c(=O)[nH]c(SCC(=O)Nc4cc(C)on4)nc32)c1	-3.55% (inactive)	–
O=C(NNS(=O)(=O)c1ccc(F)cc1)c1ccc([N+](=O)[O-])cc1Cl	1.2% (inactive)	–
Cc1ccc(/C=C/C(=O)Nc2ccc([N+](=O)[O-])c(NC(=O)/C=C/c3ccc(C)o3)c2)o1	–	22.4 µM (active)
CC(C)c1ccc(Nc2ncccc2C#N)cc1	20.4% (inactive)	–
Cc1ccccc1NC(=S)NC(=O)Cc1ccc(Cl)cc1	0.475% (inactive)	–
CCOC(=O)[C@@H]1[C@H]2COc3cc(OC)ccc3[C@@H]2N2C(=O)N(c3cccc(C)c3)C(=O)[C@@]12C	4.3% (inactive)	–
CN(C(=O)CSc1nnc(-c2ccc(C(C)(C)C)cc2)n1C)C1CCS(=O)(=O)C1 (stereo not given)	-6.6% (inactive)	–
Cc1sc2ncnc(N3CCC(C(=O)NNC(=O)c4ccc(F)cc4)CC3)c2c1C	4.79% (inactive)	–
COc1ccc(N=C(C)c2sc3ccccc3c2O)cc1	2.99% (inactive)	–
CCOC(=O)c1c(C)[nH]c(C(=O)NCc2ccccc2OC)c1C	-2.71% (inactive)	–
Clc1ccccc1CSc1nnc(-c2ccco2)c(-c2ccco2)n1	–	8.91 µM (active)
CCCNC(=O)CCn1cc(-c2ccc(OC)cc2)nc1CCN	-8.13% (inactive)	–
Cc1cccc(N=C2NC(=O)/C(=C/c3cn(C)c4ccccc34)S2)c1	-12.5% (inactive)	–
O=C(Nc1nnc(SCc2ccccc2)s1)c1ccco1	-1.74% (inactive)	–
Cc1c(OC(C)C(=O)NCC2CCC(C(=O)O)CC2)ccc2c1oc(=O)c1ccccc12 (stereo not given)	-4.44% (inactive)	–
CCN(CC(=O)NCc1ccc(F)cc1)S(=O)(=O)c1ccc(Cl)s1	11.7% (inactive)	–
